# Experimental data reported in PubChem BioAssay (Tox21).
# Values joined by “and” are separate entries in the source; they are usually repeats but may differ in a detail not shown here. Identical values can stand only once. Active and inactive are the calls of the source. Entries that show only a call come without a potency. Unless noted, calls come from the whole dose curve; as a rule, active = well fitted curve in the direction sought with a large enough effect in the repeat runs; inconclusive = weak or mixed curves; inactive = no such curve, though single readings can be large; an effect the other way counts as inactive or inconclusive.
# Columns and labels:
# [1] = qHTS assay for small molecule agonists of the p53 signaling pathway (AID 651631; calls by dose curve; note: nearly all actives have a fitted effect of over 15% in size; note: potency is the fitted concentration of half-maximal effect)
# Summary of the method: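 HCT-116 cells carrying a beta-lactamase reporter under p53 response elements were dosed with compound for 16 h at 37 °C. LiveBLAzer B/G FRET substrate was then added for 2 h at room temperature, and fluorescence intensity was read to detect pathway agonism.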
# [2] = qHTS assay for small molecule agonists of the p53 signaling pathway - cell viability (AID 651633; calls by dose curve; note: nearly all actives have a fitted effect of over 30% in size; note: potency is the fitted concentration of half-maximal effect)
# Summary of the method: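 p53RE-bla cells, seeded at 4,000 per well and rested 5 h at 37 C/5% CO2, received compounds in DMSO for 16 h at 37 C. CellTiter-Glo was then added, and luminescence was read after 30 min at room temperature to gauge cytotoxicity.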
# [3] = qHTS assay for small molecules that induce genotoxicity in human embryonic kidney cells expressing luciferase-tagged ATAD5 - cell viability (AID 651634; calls by dose curve; note: nearly all actives have a fitted effect of over 25% in size; note: potency is the fitted concentration of half-maximal effect)
# Summary of the method: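 Seeding of 2,000 HEK293T ATAD5-luciferase cells per well preceded pin-tool compound transfer. Plates sat 15.5 hr at 37C under 5% CO2, then fluorescence was read after 30 min with CellTiter-Fluor.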
# [4] = qHTS assay for small molecule disruptors of the mitochondrial membrane potential - cell viability (AID 720634; calls by dose curve; note: nearly all actives have a fitted effect of over 20% in size; note: potency is the fitted concentration of half-maximal effect)
# Summary of the method: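 Measuring cytotoxicity alongside mitochondrial potential, the screen quantified ATP by luminescence in HepG2 cells after 1 hr compound incubation and a 30 min room-temperature CellTiter-Glo step.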
# [5] = qHTS assay for small molecule disruptors of the mitochondrial membrane potential (AID 720635); note: potency is the fitted concentration of half-maximal effect
# Summary of the method: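 HepG2 cells (2,000/well) attached overnight at 37C, then took compound for 1 hr at 37C, 5% CO2. Mito-MPS dye was added for 30 min; fluorescence was read at 490/535 nm (monomers) and 540/590 nm (aggregates).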
# [6] = qHTS assay to test for compound auto fluorescence at 590 nm (red) in HepG2 cells (AID 720674)
# Summary of the method: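 Rose Bengal sodium served as the red fluorophore standard. HepG2 monolayers (overnight attachment, MEM with 10% FBS) were exposed to test compounds for 1 hr at 37 C and read at Ex 540/Em 590 nm.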
# [7] = qHTS assay to test for compound auto fluorescence at 535 nm (green) in HepG2 cells (AID 720675)
# [8] = qHTS assay to test for compound auto fluorescence at 590 nm (red) in HEK293 cells (AID 720679)
# Summary of the method: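 Red autofluorescence, HEK293 cells: 2,000 cells/well; attach 4-5 hr 37C; add 23 nL cpd or DMSO; incubate o/n 37C 5% CO2; read Ex540/Em590; Rose Bengal sodium reference.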
# [9] = qHTS assay to test for compound auto fluorescence at 535 nm (green) in HEK293 cells (AID 720680)
# [10] = qHTS assay to test for compound auto fluorescence at 460 nm (blue) in HEK293 cell free culture (AID 720681)
# Summary of the method: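 Test compounds were pinned into cell-free culture medium (DMEM with 10% FBS) and fluorescence was read directly at Ex/Em 405/460 nm. Signals were expressed as fluorescence equivalents of triamterene, with DMSO vehicle as control.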
# [11] = qHTS assay to test for compound auto fluorescence at 535 nm (green) in HEK293 cell free culture (AID 720682)
# Summary of the method: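 Green-label autofluorescence (485 nm excitation, 535 nm emission) measured on compound added to cell-free culture medium (DMEM, 10% FBS). Output is expressed relative to fluorescein.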
# [12] = qHTS assay to test for compound auto fluorescence at 590 nm (red) in HEK293 cell free culture (AID 720683)
# Summary of the method: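 Tox21 10K library compounds were pinned into cell-free DMEM with 10% FBS and fluorescence was read at excitation 540 nm. Activity is expressed as Rose Bengal sodium equivalency.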
# [13] = qHTS assay to test for compound auto fluorescence at 590 nm (red) in HepG2 cell free culture (AID 720684)
# Summary of the method: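 Measured in medium alone (MEM containing 10% FBS) following pintool addition of compound; emission at 590 nm with 540 nm excitation, referenced to Rose Bengal sodium.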
# [14] = qHTS assay to test for compound auto fluorescence at 460 nm (blue) in HepG2 cell free culture (AID 720685)
# Summary of the method: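 Compound (23 nL) or DMSO pinned into cell-free MEM with 10% FBS; blue fluorescence read at 405/460 nm excitation/emission, expressed as auto-fluorescence equivalency to triamterene.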
# [15] = qHTS assay to test for compound auto fluorescence at 535 nm (green) in HepG2 cell free culture (AID 720686)
# [16] = qHTS assay to test for compound auto fluorescence at 460 nm (blue) in HepG2 cells (AID 720687)
# Summary of the method: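 Cells (2,000/well in MEM with 10% FBS) attached overnight at 37 C, then were exposed to compound or DMSO for 1 hr at 37 C, 5% CO2. Fluorescence read at Ex/Em 405/460 nm, expressed as triamterene-equivalent signal.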
# [17] = target: Glucocorticoid receptor (Homo sapiens) (UniProt P04150); test: qHTS assay to identify small molecule agonists of the glucocorticoid receptor (GR) signaling pathway (AID 720691; active = well fitted activation curve with a large enough effect in the signal ratio in the repeat runs, not every such curve was filed as active; inconclusive = weak or mixed curves, or effect the other way; inactive = no such curve, though single readings can be large or run the other way; the % refers to the signal ratio; note: potency is the fitted concentration of half-maximal effect); settings: GR-bla HeLa, beta-lactamase reporter ratio, 18 h; activation: at 62.4 µM (top of the series)
# Glucocorticoid receptor (Homo sapiens), sequence (P04150 whole entry, looked up): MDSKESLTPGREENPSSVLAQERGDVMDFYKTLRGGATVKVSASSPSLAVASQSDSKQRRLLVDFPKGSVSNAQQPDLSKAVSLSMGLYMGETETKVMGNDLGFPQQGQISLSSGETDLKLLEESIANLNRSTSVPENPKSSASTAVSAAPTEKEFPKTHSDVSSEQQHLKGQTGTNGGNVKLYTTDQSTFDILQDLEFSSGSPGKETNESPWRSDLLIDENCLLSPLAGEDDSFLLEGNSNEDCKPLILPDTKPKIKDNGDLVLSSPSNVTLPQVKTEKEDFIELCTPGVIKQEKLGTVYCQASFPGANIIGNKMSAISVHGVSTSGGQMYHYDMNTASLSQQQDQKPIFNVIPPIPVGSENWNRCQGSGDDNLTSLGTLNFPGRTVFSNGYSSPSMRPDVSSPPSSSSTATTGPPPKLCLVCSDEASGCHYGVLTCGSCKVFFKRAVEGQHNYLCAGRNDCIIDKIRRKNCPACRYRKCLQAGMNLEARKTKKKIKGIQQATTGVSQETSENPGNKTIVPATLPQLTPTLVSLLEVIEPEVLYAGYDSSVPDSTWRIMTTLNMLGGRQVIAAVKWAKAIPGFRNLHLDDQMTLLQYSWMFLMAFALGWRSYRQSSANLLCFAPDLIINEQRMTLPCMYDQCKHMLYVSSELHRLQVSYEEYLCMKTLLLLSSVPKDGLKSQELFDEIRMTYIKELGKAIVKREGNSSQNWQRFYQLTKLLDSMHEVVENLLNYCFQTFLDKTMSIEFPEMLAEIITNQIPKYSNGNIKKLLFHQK
# Summary of the method: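 Reporter read-out: fluorescence intensity following 2 h room-temperature LiveBLAzer B/G FRET substrate loading. Prior step: GR-bla HeLa cells held 4 h, then treated 18 h at 37 C.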
# [18] = target: Glucocorticoid receptor (Homo sapiens) (UniProt P04150); test: qHTS assay to identify small molecule antagonists of the glucocorticoid receptor (GR) signaling pathway (AID 720692; active = well fitted inhibition curve with a large enough effect in the signal ratio in the repeat runs, not every such curve was filed as active; inconclusive = weak or mixed curves, or effect the other way; inactive = no such curve, though single readings can be large or run the other way; the % refers to the signal ratio; note: potency is the fitted concentration of half-maximal effect)
# Summary of the method: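 Dexamethasone (5 nM final) stimulated a stably integrated GRE-beta-lactamase reporter in HeLa cells during 18 h co-incubation with compounds; signal was quantified as fluorescence intensity of B/G FRET substrate after 2 h.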
# [19] = qHTS assay for small molecules that induce genotoxicity in human embryonic kidney cells expressing luciferase-tagged ATAD5 (AID 651632); note: nearly all actives have a fitted effect of over 15% in size; note: potency is the fitted concentration of half-maximal effect
# Summary of the method: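 Reporter cells (HEK293T) express luciferase-tagged ATAD5, a protein that accumulates after DNA damage. Treat 16 hr at 37C/5% CO2, add Amplite, wait 30 min at RT, and read luminescence.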
# [20] = qHTS assay to test for compound auto fluorescence at 460 nm (blue) in HEK293 cells (AID 720678)
# Summary of the method: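 Intrinsic compound fluorescence is recorded in live HEK293 cultures after overnight incubation at 37C, 5% CO2, using excitation 405 nm and emission 460 nm. Values are referenced to triamterene.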
SMILES,Potency [1],Potency [2],Potency [3],Potency [4],Potency [5],Potency [6],Potency [7],Potency [8],Potency [9],Potency [10],Potency [11],Potency [12],Potency [13],outcome [14],Potency [15],outcome [16],Potency [17],Potency [18],Potency [19],Potency [20]
COc1ccc(CNCC(O)COc2ccc3[nH]c(=O)ccc3c2)cc1OC (stereo unspecified),inactive,inactive,inactive,inactive,inactive,inactive,inactive,inactive,inactive,inactive,inactive,inactive,inactive,inactive,inactive,inactive,inactive,inactive,–,–
COc1cc([C@@H]2c3cc4c(cc3C(O[C@@H]3O[C@@H]5CO[C@@H](C)O[C@H]5[C@H](O)[C@H]3O)C3COC(=O)[C@@H]32)OCO4)cc(OC)c1OP(=O)(O)O (stereo partly specified),–,inactive,inactive,inactive,inactive,inactive,inactive,inactive,inactive,inactive,inactive,inactive,inactive,inactive,inactive,inactive,–,–,2.66 µM (active) and 6.68 µM (active),inactive
CC1(C)S[C@@H]2[C@H](NC(=O)[C@H](N)c3ccccc3)C(=O)N2[C@H]1C(=O)OCOC(=O)[C@@H]1N2C(=O)C[C@H]2S(=O)(=O)C1(C)C,–,inactive,inactive,inactive,inactive,inactive,inactive,inactive,inactive,inactive,inactive,inactive,inactive,inactive,inactive,inactive,–,–,inactive,inactive
OCCO[C@@H]1[C@@H](O)[C@H](O)[C@@H](CO)O[C@@H]1O,inactive,inactive,inactive,inactive,inactive,inactive,inactive,inactive,inactive,inactive,inactive,inactive,inactive,inactive,inactive,inactive,13.4 µM [inconclusive] (active),–,–,–
CC1=C(/C=C/C(C)=C/C=C/C(C)=C/C=C/C=C(C)/C=C/C=C(C)/C=C/C2=C(C)C[C@@H](O)CC2(C)C)C(C)(C)C[C@H](O)C1,29.8 µM (active),–,–,–,–,inactive,inactive,inactive,inactive,inactive,inactive,inactive,inactive,inactive,inactive,inactive,inactive,23.9 µM (active),–,inactive
Nc1ncnc2c1ncn2[C@@H]1O[C@H](COP(=O)(O)OP(=O)(O)OP(=O)(O)O)[C@@H](O)[C@H]1O,26.6 µM (active),inactive,inactive,9.44 µM (active),–,inactive,inactive,inactive,inactive,inactive,inactive,inactive,inactive,inactive,inactive,inactive,inactive,–,–,inactive
Cc1cc(/C=C/c2ccc3cc(N(C)C)ccc3[n+]2C)c(C)n1-c1ccccc1,9.02 µM (active),5.07 µM (active),–,inactive,1.43 µM (active),–,inactive,–,inactive,inactive,inactive,–,–,inactive,inactive,inactive,inactive,–,–,inactive
CNC(C)CCC=C(C)C (stereo unspecified),–,inactive,inactive,inactive,inactive,inactive,inactive,inactive,inactive,inactive,inactive,inactive,inactive,inactive,inactive,inactive,–,–,inactive,inactive
C=C1CC[C@@H]2[C@](C)(CO)[C@H](O)CC[C@@]2(C)[C@@H]1C/C=C1/C(=O)OC[C@H]1O,–,inactive,inactive,inactive,inactive,inactive,inactive,inactive,inactive,inactive,inactive,inactive,inactive,inactive,inactive,inactive,–,–,inactive,inactive
Cc1ccc(/C(=C\CN2CCCC2)c2cccc(/C=C/C(=O)O)n2)cc1,inactive,inactive,inactive,inactive,–,inactive,inactive,inactive,inactive,inactive,inactive,–,inactive,inactive,inactive,inactive,inactive,inactive,–,inactive
O=P(O)(O)OC[C@H](O)CO,–,inactive,inactive,inactive,inactive,inactive,inactive,inactive,inactive,inactive,inactive,inactive,inactive,inactive,inactive,inactive,–,–,inactive,inactive
CCOc1ccc(N=Nc2ccc(N)cc2N)cc1,–,inactive,2.37 µM (active),11.9 µM (active),1.68 µM (active),inactive,inactive,inactive,inactive,inactive,inactive,inactive,inactive,inactive,inactive,inactive,–,–,168 nM (active),inactive
NC[C@@H]1O[C@H](O[C@H]2[C@@H](O)[C@H](O[C@@H]3[C@@H](O)[C@H](N)C[C@H](N)[C@H]3O[C@H]3O[C@H](CN)[C@@H](O)[C@H](O)[C@H]3N)O[C@@H]2CO)[C@H](N)[C@@H](O)[C@@H]1O,–,inactive,inactive,inactive,inactive,inactive,inactive,inactive,inactive,inactive,inactive,inactive,inactive,inactive,inactive,inactive,–,–,inactive,inactive
